NOMO-1 viab: STK33 inhibitor candidate reducing NOMO-1 cell viability | 37,000 tested, 7.5% active | inhibition, % (concentration not given with the values) | NOMO-1 AML viability, CellTiter-Glo luminescence, 72 h; in the data active = inhibition above about 80%
MITF inhib: blocks MITF activity. 37,000 tested, 0.28% active. inhibition, % (no concentration beside the values). TRPM1 promoter luciferase, luminescence, 24 h; in the data active = inhibition above about 85%;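 also: human melanocyte line stably carrying TRPM1 promoter luciferase reporter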
Shh pathway inh: Sonic Hedgehog pathway inhibition; inhibition, % (no concentration beside the values); 22,000 tested, 2.1% active; Shh-LIGHT2 Gli-luciferase reporter, 30 h; AID 2313;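 active = mean inhibition across valid replicates above about 65%, limit read from the data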;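 also: pathway switched on by Shh-conditioned medium diluted 1 in 25 in low serum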
The depositor's hits bear a star; u = inconclusive; x = no result shown. Shown are actives, neighbours in structure and some others; about 7.8% of the full set was active somewhere.

SMILES	NOMO-1 viab	MITF inhib	Shh pathway inh
C[C@H](CO)N1C[C@H](C)[C@@H](CN(C)Cc2ccc(C(=O)O)cc2)Oc2c(NC(=O)Nc3ccccc3)cccc2C1=O	-27.6	-2.1	-20.3
O=C(NCc1cccnc1)c1ccc(-c2ccccc2[N+](=O)[O-])o1	2.0	-25.3	x
C[C@H](CO)N1C[C@H](C)[C@H](CN(C)CC2CCCCC2)Oc2ccc(NC(=O)Nc3ccc(F)cc3)cc2C1=O	13.1	-3.3	x
Cc1ccc(S(=O)(=O)N(C)C[C@H]2Oc3ccc(NC(=O)NC(C)C)cc3CC(=O)N([C@H](C)CO)C[C@H]2C)cc1	10.8	-2.3	7.8
C[C@@H]1CN([C@@H](C)CO)C(=O)c2cccc(NC(=O)NC3CCCCC3)c2O[C@H]1CN(C)CC1CC1	25.2	18.7	29.0
CS(=O)(=O)N(CC(=O)Nc1cc(Cl)ccc1Cl)c1cccc2ccccc12	-14.4	0.8	x
NC(=O)NC1C(=O)c2ccccc2OC1c1ccccc1 (configuration not stated)	114.3*	12.4	34.9
Cn1nnnc1SCC(=O)Nc1ccc(C#N)cc1	2.2	-14.5	x
CNC[C@H]1Oc2c(NC(=O)c3nc4ccccc4s3)cccc2C(=O)N([C@H](C)CO)C[C@H]1C	32.9	37.0	-48.9
Cc1ccc(S(=O)(=O)N(C)C[C@@H]2Oc3c(NC(=O)c4cnccn4)cccc3C(=O)N([C@@H](C)CO)C[C@H]2C)cc1	0.1	-14.6	-21.3
CC(C)NC(=O)Nc1cccc2c1O[C@H](CN(C)C(=O)NC1CCCCC1)[C@H](C)CN([C@H](C)CO)C2=O	6.7	-6.6	-9.2
COc1ccc(S(=O)(=O)Nc2ccc3c(c2)C(=O)N([C@H](C)CO)C[C@H](C)[C@H](CN(C)Cc2ccc(C(F)(F)F)cc2)OCCCC[C@@H](C)O3)cc1	105.2*	36.9	x
C[C@@H]1CCCCO[C@@H](CN(C)C(=O)Nc2cccc3ccccc23)[C@@H](C)CN([C@H](C)CO)C(=O)c2cc(NS(=O)(=O)c3ccc(F)cc3)ccc2O1	50.1	30.6	-19.4
COc1ccc(N2C(=O)Cc3ccc(OC)cc3C2=O)cc1	119.6*	1.2	-25.9
C=C(C)C(=O)O[C@H]1[C@H]2C(=C)C(=O)O[C@@H]2C[C@@H](C)/C=C/C(=O)[C@](C)(O)[C@@H]1OC(=O)C(=C)C	107.5*	u	3.3
COC(=O)c1cccc2oc3cc(CO)cc(O)c3c(=O)c12	70.7	-0.9	-22.6
COc1ccc(NC(=O)Nc2ccc3c(c2)CC(=O)N([C@H](C)CO)C[C@H](C)[C@H](CN(C)S(=O)(=O)c2ccc(C)cc2)O3)cc1	121.6*	39.9	-5.7
COc1ccc(NC(=O)N(C)C[C@@H]2Oc3ccc(NS(=O)(=O)c4ccc(Cl)cc4)cc3CC(=O)N([C@H](C)CO)C[C@H]2C)cc1	-17.2	-8.5	-8.7
CCC(=O)Nc1ccc2c(c1)N(CC)C(C)(C)CC2C (configuration not stated)	98.9*	13.0	28.7
C[C@@H]1CN([C@@H](C)CO)C(=O)c2cccc(NC(=O)Nc3ccc4c(c3)OCO4)c2O[C@H]1CN(C)Cc1ccc2c(c1)OCO2	93.0*	4.6	-45.5
C[C@@H]1CCCCO[C@@H](CN(C)S(=O)(=O)c2ccc(Cl)cc2)[C@@H](C)CN([C@H](C)CO)C(=O)c2cc(NS(=O)(=O)c3cccs3)ccc2O1	57.2	20.2	49.5
C[C@H]1CN([C@@H](C)CO)C(=O)c2cc(NC(=O)Nc3ccc4c(c3)OCO4)ccc2O[C@H]1CN(C)Cc1ccc2c(c1)OCO2	93.2*	17.3	x
NC(=O)CSc1nc2ccccc2[nH]1	16.0	1.4	x
Cc1ccc(OCC(=O)O)c(C)c1	-9.7	13.6	-10.7
O=C(Cn1cc(C(=O)c2cccs2)c2ccccc21)Nc1ccc(Br)cc1	43.3	29.0	x
SMILES	NOMO-1 viab	MITF inhib	Shh pathway inh
C[C@@H]1CN([C@H](C)CO)C(=O)c2cc(NC(=O)Nc3ccc(C(F)(F)F)cc3)ccc2O[C@@H]1CN(C)C(=O)Nc1ccc(C(F)(F)F)cc1	94.0*	55.0	-51.0
C[C@@H]1CN([C@H](C)CO)C(=O)Cc2cc(NC(=O)Nc3cccc4ccccc34)ccc2O[C@@H]1CN(C)Cc1ccncc1	31.5	-8.6	x
C=C(C)C(=O)O[C@@H]1C2=C(C)C(=O)OC2(O)CC23OC2CC[C@H](C)[C@@]13C (some centres not stated)	23.5	-0.9	5.5
COC(=O)c1ccc(C)c(NC(=O)CN(c2ccc(Cl)c(Cl)c2)S(C)(=O)=O)c1	107.6*	21.9	x
C[C@H]1CN([C@@H](C)CO)C(=O)c2cc(NC(=O)CCCN(C)C)ccc2O[C@H]1CN(C)CC1CC1	-4.4	-5.5	-24.6
Cc1cc[n+](Cc2ccccn2)c(N)c1	8.5	0.5	-25.9
CC(C)NC(=O)Nc1ccc2c(c1)CC(=O)N([C@@H](C)CO)C[C@H](C)[C@H](CN(C)C(=O)NC1CCCCC1)O2	-12.1	-11.0	10.7
S=C(CC(=S)N1CCOCC1)N1CCOCC1	85.7*	3.5	3.8
C[C@H]1CN([C@@H](C)CO)C(=O)c2cc(NS(=O)(=O)c3ccccc3)ccc2O[C@@H]1CN(C)S(C)(=O)=O	-0.6	-3.0	x
C[C@@H]1CN([C@@H](C)CO)C(=O)c2cc(NC(=O)Nc3ccc(F)cc3)ccc2O[C@H]1CN(C)C(=O)Nc1ccc(C(F)(F)F)cc1	61.3	35.1	-37.6
NC(N)=NC(=O)c1nc(Cl)c(N)nc1N	30.8	-8.3	-11.8
COC(=O)CN(c1cc([N+](=O)[O-])ccc1OC)S(C)(=O)=O	99.7*	-7.1	x
O=C1c2ccccc2C(=O)N1CSc1nc2ccccc2s1	39.8	-7.7	7.0
CC(=C/C(=O)O)/C=C/c1ccccc1	29.1	-0.4	x
C[C@@H]1CN([C@@H](C)CO)C(=O)c2cc(N(C)C)ccc2O[C@H]1CN(C)Cc1ccc(C(=O)O)cc1	-6.5	-11.4	0.7
O=S(=O)(CCN1CCOCC1)c1ccc(OC(F)(F)F)cc1	1.2	0.3	1.4
Cc1[nH]c2ccccc2c1Sc1ccccc1	140.8*	49.2	70.6*
Cc1ccc(S(=O)(=O)N(C)C[C@@H]2Oc3ccc(NC(=O)Nc4ccc5c(c4)OCO5)cc3CC(=O)N([C@H](C)CO)C[C@@H]2C)cc1	102.5*	36.0	-20.8

Screening results (PubChem BioAssay)
